Inconclusive results are not listed. The source made the active and inactive calls. The calls were made as follows: active = hit-call score of the fitted dose curve at least 0.9, where 1 is the maximum; inconclusive = response in the unintended direction; inactive = score below 0.9.
What was measured:
[1] = target: AR (gene 367) (UniProt P10275); test: ACEA_AR_agonist_80hr: ACEA Biosciences xCELLigence Real-Time Cell Analysis on Androgen Receptor Agonism for Proliferation (AID 2283783);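 also: hits increase impedance growth signal above DMSO baseline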
Outline: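 Real-time cell-growth kinetics were recorded by electrode impedance in 22Rv1 cells exposed to test chemicals up to 100 uM final; the 80 h timepoint served as the readout, fitted upward relative to DMSO controls, in biological duplicate.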

[2] = STM_H9_NormalizedViability: Cytotoxicity Assessment at 120 hours in the Stemina devTOX quickPredict H9 human embryonic stem cell (hESC)-based Assay (AID 2283784)
Outline: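 Viability of the cell layer was taken from live-cell protease cleavage of a fluorogenic substrate after compound exposure of undifferentiated H9 stem cells, with replenishment each 24h. Fluorescence was normalized to vehicle (0.1% DMSO).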

[3] = target: AR (gene 367) (UniProt P10275); test: ACEA_AR_antagonist_80hr: ACEA Biosciences xCELLigence Real-Time Cell Analysis on Androgen Receptor Antagonism for Proliferation (AID 2283787);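 also: 22Rv1 human prostate cancer cells with growth followed by electrical impedance; hits lower the impedance growth signal relative to DMSO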
Outline: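 Using 22Rv1 cells held in assay medium, we dosed compounds (100 uM maximum final, 1:4 serial, eight points, 0.5% DMSO at top) and recorded cell-electrode impedance; the 80 hr timepoint was analyzed against DMSO.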

[4] = ACEA_ER_AUC_viability: ACEA Biosciences xCELLigence Real-Time Cell Analysis on Estrogen Receptor Agonism for Viability (AID 2283782);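 also: hit means loss of impedance signal meaning reduced cell growth or viability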
Outline: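 Continuous-exposure impedance cell analysis uses T-47D cells in charcoal-stripped serum, eight 1:4 dilutions topping at 100 uM final, biological duplicate. Area under the growth curve at 80 h is fitted against DMSO baseline.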

[5] = target: Estrogen receptor beta (Homo sapiens) (UniProt Q92731); test: ATG_hERb_XSP1: Attagene TRANS-FACTORIAL Multi-Species (XSP1) HepG2 Assay for human Estrogen Receptor (ESR2) (AID 2283788)
Outline: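 Multiplexed trans-activation in transfected HepG2: ERβ-Gal4 reporter transcripts after 24 h treatment, detected by RT-PCR plus capillary electrophoresis.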

[6] = target: GAL4 Transcription Factor (Internal Marker), GAL4 (gene 855828) (UniProt P04386); test: ATG_GAL4_XSP1: Attagene TRANS-FACTORIAL Multi-Species (XSP1) HepG2 Assay for GAL4 Transcription Factor (Internal Marker) (AID 2283789)
Experimental: (§1) ATG_XSP1_multi-species_TRANS is a cell-based, multiplexed assay created by modifying the existing Attagene TRANS-FACTORIAL system to include a panel of nuclear receptors from some or all the following species: human (Homo sapiens), mouse (Mus musculus), frog (Xenopus laevis), zebrafish (Danio rerio), chicken (Gallus gallus), and turtle (Chrysemys picta). The ECOTOX-FACTORIAL format uses HepG2, a human liver cell line, with measurements taken at 24 hours after chemical dosing in a 24-well plate. Xsp1 included 3 nM 6-alpha-fluorotestosterone to partially stimulate the androgen receptor.ATG_GAL4_XSP1 is one of 29 assay components measured or calculated from the ATG_XSP1_multi-species_TRANS assay. It is designed to make measurements of mRNA induction, a form of inducible reporter, as detected with fluorescence intensity signals by Reverse transcription polymerase chain reaction (RT-PCR) and Capillary electrophoresis technology.This assay endpoint, ATG_GAL4_XSP1, was analyzed in the positive analysis fitting direction relative to DMSO as the negative control and baseline of activity. […] Furthermore, this assay endpoint can be referred to as a secondary readout, because this assay has produced multiple assay endpoints where this one serves a background control function. […]

[7] = ATG_M_06_XSP1: Attagene TRANS-FACTORIAL Multi-Species (XSP1) HepG2 Assay for M06 Transcription Factor (Internal Marker) (AID 2283790)
Outline: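 This background-control readout tracks M06 reporter mRNA, measured by RT-PCR and capillary electrophoresis. HepG2 cells transiently carrying the GAL4-UAS reporter panel were dosed for 24 h with 3 nM 6-alpha-fluorotestosterone added for partial AR stimulation; increases were scored relative to DMSO.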

[8] = ATG_M_61_XSP1: Attagene TRANS-FACTORIAL Multi-Species (XSP1) HepG2 Assay for M61 Transcription Factor (Internal Marker) (AID 2283797)
Outline: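 Background-control readout: reporter transcripts measured by RT-PCR and capillary electrophoresis 24 h after dosing transiently transfected HepG2 multi-reporter cells, with 3 nM 6-alpha-fluorotestosterone present. Fitted in the positive direction relative to DMSO.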

[9] = ATG_M_32_XSP1: Attagene TRANS-FACTORIAL Multi-Species (XSP1) HepG2 Assay for M32 Transcription Factor (Internal Marker) (AID 2283799)
Experimental: as §1, with “receptor.ATG_M_32_XSP1” for “receptor.ATG_GAL4_XSP1”, “ATG_M_32_XSP1,” for “ATG_GAL4_XSP1,”

[10] = target: Peroxisome proliferator-activated receptor gamma (Homo sapiens) (UniProt P37231); test: ATG_hPPARg_XSP1: Attagene TRANS-FACTORIAL Multi-Species (XSP1) HepG2 Assay for human Peroxisome Proliferator-activated Receptor gamma (PPARg) (AID 2283800)
Outline: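 Reporter mRNA induction, measured by RT-PCR with capillary electrophoresis 24 h after dosing, scored as gain over DMSO. Transfected HepG2 cells express exogenous NR-Gal4 chimeras driving GAL4-UAS reporters; medium includes 3 nM 6-alpha-fluorotestosterone.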

Sequence of AR (gene 367) (P10275 whole entry, looked up): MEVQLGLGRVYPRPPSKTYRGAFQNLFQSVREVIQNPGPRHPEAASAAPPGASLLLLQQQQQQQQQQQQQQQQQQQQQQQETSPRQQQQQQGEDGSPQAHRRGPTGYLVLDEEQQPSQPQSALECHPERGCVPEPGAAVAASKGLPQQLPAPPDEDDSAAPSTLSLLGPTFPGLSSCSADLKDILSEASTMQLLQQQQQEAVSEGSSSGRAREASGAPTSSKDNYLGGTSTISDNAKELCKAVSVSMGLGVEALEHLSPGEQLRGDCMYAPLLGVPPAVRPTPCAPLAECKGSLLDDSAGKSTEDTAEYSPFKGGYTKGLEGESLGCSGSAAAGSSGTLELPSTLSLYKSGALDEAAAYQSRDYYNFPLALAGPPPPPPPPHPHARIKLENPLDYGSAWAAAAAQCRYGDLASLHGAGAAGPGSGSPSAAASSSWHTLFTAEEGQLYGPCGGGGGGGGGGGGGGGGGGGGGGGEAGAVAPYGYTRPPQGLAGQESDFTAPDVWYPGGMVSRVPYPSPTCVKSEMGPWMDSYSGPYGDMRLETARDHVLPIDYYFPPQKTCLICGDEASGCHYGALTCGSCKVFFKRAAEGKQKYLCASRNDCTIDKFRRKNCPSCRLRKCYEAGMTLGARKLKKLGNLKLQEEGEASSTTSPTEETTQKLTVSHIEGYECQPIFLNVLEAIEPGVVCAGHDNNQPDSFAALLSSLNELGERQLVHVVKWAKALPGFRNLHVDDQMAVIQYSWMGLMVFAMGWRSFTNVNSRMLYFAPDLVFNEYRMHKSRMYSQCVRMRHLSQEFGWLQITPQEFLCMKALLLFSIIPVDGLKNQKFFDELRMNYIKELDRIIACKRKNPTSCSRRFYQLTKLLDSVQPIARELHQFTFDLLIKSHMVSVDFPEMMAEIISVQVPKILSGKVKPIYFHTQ
Sequence of Peroxisome proliferator-activated receptor gamma (Homo sapiens) (P37231 whole entry, looked up, the tested form may be a part): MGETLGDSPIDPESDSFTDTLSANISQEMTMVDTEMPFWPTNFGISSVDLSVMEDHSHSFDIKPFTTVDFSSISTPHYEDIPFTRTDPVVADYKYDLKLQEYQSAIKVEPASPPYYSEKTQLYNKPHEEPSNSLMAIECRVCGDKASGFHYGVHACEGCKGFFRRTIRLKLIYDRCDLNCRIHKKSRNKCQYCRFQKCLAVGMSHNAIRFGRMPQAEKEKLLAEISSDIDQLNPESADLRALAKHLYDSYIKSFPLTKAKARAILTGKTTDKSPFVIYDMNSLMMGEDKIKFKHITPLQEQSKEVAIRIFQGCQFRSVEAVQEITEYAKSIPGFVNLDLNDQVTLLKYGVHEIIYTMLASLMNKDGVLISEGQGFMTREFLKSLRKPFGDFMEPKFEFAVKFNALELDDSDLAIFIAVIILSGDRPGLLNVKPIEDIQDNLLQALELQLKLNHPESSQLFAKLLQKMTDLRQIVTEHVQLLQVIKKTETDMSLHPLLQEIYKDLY
Sequence of Estrogen receptor beta (Homo sapiens) (Q92731 whole entry, looked up, the tested form may be a part): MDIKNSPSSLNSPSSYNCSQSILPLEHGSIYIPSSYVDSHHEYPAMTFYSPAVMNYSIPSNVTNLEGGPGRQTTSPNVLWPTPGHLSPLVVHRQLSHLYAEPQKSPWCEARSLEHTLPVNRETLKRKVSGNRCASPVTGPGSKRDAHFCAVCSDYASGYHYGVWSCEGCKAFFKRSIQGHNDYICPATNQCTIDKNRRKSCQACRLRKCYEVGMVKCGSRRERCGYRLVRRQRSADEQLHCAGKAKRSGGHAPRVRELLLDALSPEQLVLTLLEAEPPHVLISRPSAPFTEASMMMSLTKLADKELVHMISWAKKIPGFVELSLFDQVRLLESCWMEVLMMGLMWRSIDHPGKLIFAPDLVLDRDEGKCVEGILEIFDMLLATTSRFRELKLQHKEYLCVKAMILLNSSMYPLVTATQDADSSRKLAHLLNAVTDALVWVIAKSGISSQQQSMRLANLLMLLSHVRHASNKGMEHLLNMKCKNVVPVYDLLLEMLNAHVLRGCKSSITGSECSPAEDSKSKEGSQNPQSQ
Sequence of GAL4 Transcription Factor (Internal Marker), GAL4 (gene 855828) (P04386 whole entry, looked up, the tested form may be a part): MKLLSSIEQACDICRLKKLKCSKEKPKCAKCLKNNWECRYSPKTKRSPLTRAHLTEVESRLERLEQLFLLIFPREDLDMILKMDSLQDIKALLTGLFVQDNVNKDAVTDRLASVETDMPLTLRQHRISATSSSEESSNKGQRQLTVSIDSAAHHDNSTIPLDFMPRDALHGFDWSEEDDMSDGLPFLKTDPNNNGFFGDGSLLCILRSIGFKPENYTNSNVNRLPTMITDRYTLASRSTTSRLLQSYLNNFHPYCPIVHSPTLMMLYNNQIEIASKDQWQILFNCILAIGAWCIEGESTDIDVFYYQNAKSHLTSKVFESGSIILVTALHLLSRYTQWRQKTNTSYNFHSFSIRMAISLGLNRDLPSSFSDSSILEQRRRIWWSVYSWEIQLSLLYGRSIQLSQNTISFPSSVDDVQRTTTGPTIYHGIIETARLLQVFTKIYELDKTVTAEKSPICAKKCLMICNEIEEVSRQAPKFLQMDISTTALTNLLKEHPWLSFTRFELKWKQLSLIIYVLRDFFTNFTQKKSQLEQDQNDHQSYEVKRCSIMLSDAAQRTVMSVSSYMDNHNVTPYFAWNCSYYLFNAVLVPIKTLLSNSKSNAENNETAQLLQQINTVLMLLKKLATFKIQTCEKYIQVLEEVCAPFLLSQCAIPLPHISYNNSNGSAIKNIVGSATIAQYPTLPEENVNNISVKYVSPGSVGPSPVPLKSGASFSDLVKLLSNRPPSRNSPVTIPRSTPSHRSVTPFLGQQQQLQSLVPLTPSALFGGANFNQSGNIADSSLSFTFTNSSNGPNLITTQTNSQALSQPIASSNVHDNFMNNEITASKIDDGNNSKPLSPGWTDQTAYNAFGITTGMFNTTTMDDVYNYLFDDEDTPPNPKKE

For COc1cc2c(c(OC)c1OC)-c1ccc(OC)c(=O)cc1[C@@H](NC(C)=O)CC2, the outcome [1] was “inactive”, the AC50 [2] was 0.0165 µM (active) and the AC50 [3] was 0.00409 µM (active).

In the case of OCc1ccccc1, the outcome [3] is reported as “inactive”.

In the case of NC(=O)N1c2ccccc2C=Cc2ccccc21, the outcome [2] is reported as “inactive”.

With CCCCC(CC)C(=O)OCCOCCOCCOC(=O)C(CC)CCCC (stereo unspecified) the outcome [1] was “inactive” and the AC50 [3] was 65.8 µM (active).

For O=S1(=O)CCCO1, the outcome [2] was “inactive”.

In the case of CCCCCCCCCCCCCCCCOS(=O)(=O)O, the outcome [4] is reported as “inactive”, the outcome [1] is reported as “inactive” and the AC50 [3] is reported as 46.2 µM (active).

With Cn1cc[nH]c1=S the outcome [4] was “inactive” and the outcome [2] was “inactive”.

For CCc1cccc(CC)c1N, the outcome [1] was “inactive” and the AC50 [3] was 7.11 µM (active).

For CCCC(CCC)C(=O)O, the AC50 [2] was 340 µM (active).

In the case of C=CCc1cc(S(=O)(=O)c2ccc(O)c(CC=C)c2)ccc1O, the AC50 [4] is reported as 76.7 µM (active), the AC50 [3] is reported as 26.2 µM (active) and the outcome [5] is reported as “inactive”. For the same compound, the outcome [6] was “inactive”, the outcome [7] was “inactive” and the outcome [8] was “inactive”. For the same compound, the outcome [9] was “inactive” and the AC50 [10] was 4.14 µM (active).

In the case of Nc1ccn([C@@H]2O[C@H](CO)[C@@H](O)[C@@H]2O)c(=O)n1, the AC50 [2] is reported as 0.27 µM (active).

With CCCCCCCCCC the outcome [4] was “inactive” and the outcome [2] was “inactive”.

With O=C1CN(N=Cc2ccc([N+](=O)[O-])o2)C(=O)N1 the AC50 [2] was 3.4 µM (active).

In the case of CCCCCCOC(=O)CC(CC(=O)OCCCCCC)(OC(=O)CCC)C(=O)OCCCCCC, the outcome [1] is reported as “inactive” and the outcome [3] is reported as “inactive”.

In the case of CC(C)C(=O)Nc1ccc([N+](=O)[O-])c(C(F)(F)F)c1, the AC50 [2] is reported as 65.6 µM (active), the outcome [5] is reported as “inactive” and the outcome [7] is reported as “inactive”. The outcome [8] was “inactive” and the AC50 [10] was 21.9 µM (active).

For CC[C@H](C)C(=O)O[C@H]1C[C@H](O)C=C2C=C[C@H](C)[C@H](CC[C@@H](O)C[C@@H](O)CC(=O)O)[C@H]21, the outcome [2] was “inactive”.

Source: PubChem BioAssay (EPA / NIEHS)
